PubChem BioAssay AID1159580 (chemical genetic matrix, 2015)
Screen size: about 5,500 compounds; about 2,000 (36%) were called active. Not shown: some 18% with an inconclusive outcome. Rule as the data show it: active = normalized growth mostly below about 0.91 (no sharp cut-off); inconclusive = no clear call, values can overlap the other calls; inactive = mostly above about 0.92. This is one part of the list.

Assay: chemical genetic growth profiling, strain panel (AID 1159580);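 also: tested at 20 µM; growth read once vehicle control cultures reached saturation at 30 °C; 1 = growth at the plate median or of vehicle wells; lower values mean less growth of the strain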
Conditions: growth OD

Measured: normalized growth

Nc1nccs1
inactive: S. cerevisiae deletion strains, locus YJL187C, strain SWE1 (second series), stronger effect = lower value 0.947 | S. cerevisiae deletion strains, locus YJL187C, strain SWE1, stronger effect = lower value 0.998 | S. cerevisiae deletion strains, locus YJR043C, strain POL32, stronger effect = lower value 0.985 | S. cerevisiae deletion strains, locus YKL009W, strain mrt4, stronger effect = lower value 0.985 | S. cerevisiae deletion strains, locus YKL068W, stronger effect = lower value 0.981 | S. cerevisiae deletion strains, locus YKL085W, strain MDH1 (second series), stronger effect = lower value 0.981 | S. cerevisiae deletion strains, locus YKL085W, strain MDH1, stronger effect = lower value 0.981 | S. cerevisiae deletion strains, locus YKL160W, strain elf1, stronger effect = lower value 0.98 | S. cerevisiae deletion strains, locus YKL190W, strain CNB1, stronger effect = lower value 0.992 | S. cerevisiae deletion strains, locus YKR001C, strain vps1, stronger effect = lower value 0.985 | S. cerevisiae deletion strains, locus YKR026C, strain gcn3, stronger effect = lower value 0.995 | S. cerevisiae deletion strains, locus YKR091W, strain srl3, stronger effect = lower value 0.998 | S. cerevisiae deletion strains, locus YLL001W, strain dnm1, stronger effect = lower value 0.947 | S. cerevisiae deletion strains, locus YLL026W, stronger effect = lower value 0.993 | S. cerevisiae deletion strains, locus YLL041C, strain sdh2, stronger effect = lower value 0.991 | S. cerevisiae deletion strains, locus YLR027C, strain aat2, stronger effect = lower value 0.988 | S. cerevisiae deletion strains, locus YLR039C, strain RIC1, stronger effect = lower value 0.929 | S. cerevisiae deletion strains, locus YLR058C, strain SHM2, stronger effect = lower value 0.974 | S. cerevisiae deletion strains, locus YLR102C, strain apc9, stronger effect = lower value 0.996 | S. cerevisiae deletion strains, locus YLR221C, strain rsa3, stronger effect = lower value 0.992 | S. cerevisiae deletion strains, locus YLR258W, strain gsy2, stronger effect = lower value 1 | S. cerevisiae deletion strains, locus YLR262C, strain YPT6 (second series), stronger effect = lower value 0.939 | S. cerevisiae deletion strains, locus YLR262C, strain YPT6, stronger effect = lower value 0.929 | S. cerevisiae deletion strains, locus YLR268W, strain sec22, stronger effect = lower value 0.968 | S. cerevisiae deletion strains, locus YLR320W, strain mms22, stronger effect = lower value 1 | S. cerevisiae deletion strains, locus YLR330W, strain CHS5, stronger effect = lower value 0.993 | S. cerevisiae deletion strains, locus YLR342W, strain FKS1 (second series), stronger effect = lower value 1.03 | S. cerevisiae deletion strains, locus YLR342W, strain FKS1, stronger effect = lower value 0.975 | S. cerevisiae deletion strains, locus YLR357W, strain rsc2, stronger effect = lower value 0.945 | S. cerevisiae deletion strains, locus YLR370C, strain arc18, stronger effect = lower value 0.991 | S. cerevisiae deletion strains, locus YLR371W, strain rom2, stronger effect = lower value 0.999 | S. cerevisiae deletion strains, locus YLR384C, strain iki3, stronger effect = lower value 0.976 | S. cerevisiae deletion strains, locus YLR418C, strain cdc73, stronger effect = lower value 1.03 | S. cerevisiae deletion strains, locus YML016C, strain PPZ1, stronger effect = lower value 0.984 | S. cerevisiae deletion strains, locus YML032C, strain rad52, stronger effect = lower value 0.984 | S. cerevisiae deletion strains, locus YML120C, strain ndi1, stronger effect = lower value 0.99 | S. cerevisiae deletion strains, locus YML124C, strain tub3, stronger effect = lower value 0.985 | S. cerevisiae deletion strains, locus YMR058W, strain fet3, stronger effect = lower value 0.988 | S. cerevisiae deletion strains, locus YMR078C, strain ctf18, stronger effect = lower value 0.979 | S. cerevisiae deletion strains, locus YMR125W, strain sto1, stronger effect = lower value 0.988 | S. cerevisiae deletion strains, locus YMR129W, stronger effect = lower value 0.996 | S. cerevisiae deletion strains, locus YMR205C, strain PFK2, stronger effect = lower value 0.983 | S. cerevisiae deletion strains, locus YMR223W, strain ubp8, stronger effect = lower value 1.04 | S. cerevisiae deletion strains, locus YMR231W, strain pep5, stronger effect = lower value 0.99 | S. cerevisiae deletion strains, locus YMR307W, strain GAS1, stronger effect = lower value 1.07 | S. cerevisiae deletion strains, locus YNL067W, strain RPL9B, stronger effect = lower value 0.954 | S. cerevisiae deletion strains, locus YNL071W, strain lat1, stronger effect = lower value 1 | S. cerevisiae deletion strains, locus YNL128W, strain TEP1, stronger effect = lower value 1.01 | S. cerevisiae deletion strains, locus YNL209W, strain ssb2, stronger effect = lower value 0.991 | S. cerevisiae deletion strains, locus YNL233W, strain BNI4, stronger effect = lower value 0.96 | S. cerevisiae deletion strains, locus YNL248C, strain rpa49, stronger effect = lower value 1.02 | S. cerevisiae deletion strains, locus YNL250W, strain rad50, stronger effect = lower value 0.989 | S. cerevisiae deletion strains, locus YNL271C, strain bni1, stronger effect = lower value 0.978 | S. cerevisiae deletion strains, locus YNL298W, strain CLA4, stronger effect = lower value 0.999 | S. cerevisiae deletion strains, locus YNL307C, strain MCK1, stronger effect = lower value 0.988 | S. cerevisiae deletion strains, locus YNL322C, strain KRE1 (second series), stronger effect = lower value 0.985 | S. cerevisiae deletion strains, locus YNR049C, strain mso1, stronger effect = lower value 0.987 | S. cerevisiae deletion strains, locus YNR052C, strain pop2, stronger effect = lower value 0.998 | S. cerevisiae deletion strains, locus YOL006C, strain TOP1, stronger effect = lower value 0.899 | S. cerevisiae deletion strains, locus YOL012C, strain htz1 0.795 | S. cerevisiae deletion strains, locus YOL147C, strain pex11, stronger effect = lower value 0.993 | S. cerevisiae deletion strains, locus YOR001W, strain rrp6, stronger effect = lower value 0.983 | S. cerevisiae deletion strains, locus YOR061W, strain CKA2, stronger effect = lower value 0.958 | S. cerevisiae deletion strains, locus YOR069W, strain VPS5, stronger effect = lower value 0.99 | S. cerevisiae deletion strains, locus YOR070C, strain gyp1, stronger effect = lower value 0.999 | S. cerevisiae deletion strains, locus YOR080W, strain dia2, stronger effect = lower value 0.977 | S. cerevisiae deletion strains, locus YOR083W, strain WHI5, stronger effect = lower value 0.971 | S. cerevisiae deletion strains, locus YOR106W, strain vam3, stronger effect = lower value 0.955 | S. cerevisiae deletion strains, locus YOR136W, strain idh2, stronger effect = lower value 0.988 | S. cerevisiae deletion strains, locus YOR144C, strain elg1, stronger effect = lower value 0.992 | S. cerevisiae deletion strains, locus YOR184W, strain ser1, stronger effect = lower value 0.914 | S. cerevisiae deletion strains, locus YOR265W, strain rbl2, stronger effect = lower value 0.997 | S. cerevisiae deletion strains, locus YOR290C, strain snf2, stronger effect = lower value 0.945 | S. cerevisiae deletion strains, locus YOR316C, strain cot1, stronger effect = lower value 0.979 | S. cerevisiae deletion strains, locus YPL051W, strain arl3, stronger effect = lower value 0.965 | S. cerevisiae deletion strains, locus YPL078C, strain atp4, stronger effect = lower value 0.969 | S. cerevisiae deletion strains, locus YPL106C, strain sse1, stronger effect = lower value 0.958 | S. cerevisiae deletion strains, locus YPL240C, strain hsp82, stronger effect = lower value 0.994 | S. cerevisiae deletion strains, locus YPR119W, strain clb2, stronger effect = lower value 0.988 | S. cerevisiae deletion strains, locus YPR141C, strain kar3, stronger effect = lower value 0.973 | S. cerevisiae deletion strains, locus YPR163C, strain tif3, stronger effect = lower value 0.985 | S. cerevisiae deletion strains, locus YPR167C, strain met16, stronger effect = lower value 0.993 | S. cerevisiae deletion strains, strain wtn01, stronger effect = lower value 1.01 | S. cerevisiae strains, strain wild type, stronger effect = lower value 0.984
active: S. cerevisiae deletion strains, locus YOR270C, strain vph1, stronger effect = lower value 0.638
